Assay outcomes (PubChem)
A selection: hits, their analogues and other compounds. The true share with any hit is near 3.4%.
MITF primary = human MITF inhibition, primary screen; 650,000 compounds, 0.91% hits; AID 1259374; O75030; inhibition, % at 2.6 µM; AlphaScreen MITF homodimerization, bead proximity signal; in the data active means inhibition above about 50%;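 further: 0% = vehicle wells with protein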
Target sequence (O75030 whole entry, looked up): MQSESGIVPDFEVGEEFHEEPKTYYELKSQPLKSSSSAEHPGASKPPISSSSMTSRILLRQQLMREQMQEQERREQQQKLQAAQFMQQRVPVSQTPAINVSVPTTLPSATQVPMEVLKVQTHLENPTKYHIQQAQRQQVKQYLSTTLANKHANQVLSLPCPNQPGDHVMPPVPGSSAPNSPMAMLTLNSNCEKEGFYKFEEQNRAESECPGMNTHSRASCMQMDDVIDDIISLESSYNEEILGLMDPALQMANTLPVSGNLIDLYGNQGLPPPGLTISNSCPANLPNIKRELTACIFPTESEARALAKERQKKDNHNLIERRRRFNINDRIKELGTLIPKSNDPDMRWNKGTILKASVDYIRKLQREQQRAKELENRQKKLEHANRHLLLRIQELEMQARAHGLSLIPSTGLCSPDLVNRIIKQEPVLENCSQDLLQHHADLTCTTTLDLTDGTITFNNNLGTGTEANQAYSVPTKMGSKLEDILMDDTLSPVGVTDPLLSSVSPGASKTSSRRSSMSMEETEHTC
GPR151 activ = human GPR151 activation; Q8TDV0; PathHunter beta-arrestin GPR151 cells, luminescence; activation, % at 11.2 µM; 650,000 compounds, 1% hits; AID 1508602; in the data active means activation above about 4.9%;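 further: 0% = median of compound wells and 100% = cells with positive control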
FBW7 act = activators of human E3 ligase FBW7; 650,000 compounds, 0.13% hits; Q969H0; AlphaScreen FBW7–phospho-cyclin E peptide binding, activator screen; normalized activity (activation), % at 26.1 µM; in the data active means normalized activity above about 1.9%;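 further: purified mutant Fbw7 with reduced substrate affinity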
TEAD-YAP inh = TEAD-YAP interaction inhibition; HEK-TIYL cells, TEAD-Gal4/YAP UAS-luciferase luminescence; inhibition, % at 9.12 µM; 640,000 compounds, 1.4% hits; AID 1259422; in the data active means inhibition above about 32%;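 further: 0% = median of test compound wells and 100% = reference inhibitor wells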
GPR151 confirm = confirmation of human GPR151 activators; shares compounds with GPR151 activ; GPR151 PathHunter beta-arrestin cells, luminescence, 90 min; % of EA-reagent control over plate median; activation, % at 11.2 µM; 6,700 tested, under 10 active;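 active means mean percent activation across replicates above the confirmation screen cutoff of 4.91%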
GPR119 ag = activates human GPR119 in a GPR151 counter-screen | activation, % at 11.2 µM | shares compounds with GPR151 activ | 6,700 compounds, 0.3% hits | GPR119 PathHunter beta-arrestin cells, luminescence, 90 min; 0 = compound-well median, 100 = enzyme-acceptor control;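 active means mean percent activation in the counterscreen above 29.09%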;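 further: counterscreen on off-target GPR119 to flag nonselective hits from the GPR151 activator screen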
* marks the source's active call; other numbers are inactive results; x = no result shown; ! = not confirmed by another sample.

SMILES | MITF primary | GPR151 activ | FBW7 act | TEAD-YAP inh | GPR151 confirm | GPR119 ag
COc1ccc2c(CNC3CCCC(C)C3C)c(C(=O)O)n(Cc3ccc(C)cc3)c2c1 (centres undefined) | 10 | 4.9* | 0 | 11 | 0 | 0
O=C(N/N=C/c1ccccc1O)c1cc(-c2ccc(Br)cc2)n[nH]1 | 16 | 5.5* | 0 | 2 | 1 | -5
CCOc1ccc(N2C(=O)CC(NCCCc3ccccc3)C2=O)cc1 (centres undefined) | -9 | 1 | 0 | -2 | x | x
O=Cc1ccc(-c2ccc(C(=O)O)c(Cl)c2)o1 | 3 | 0 | 0 | 10 | x | x
CN1CCOCCOCCOCCN(C)C(=O)N2CCOCCOCCN(CCOCCOCC2)C1=O | -3 | 0 | 1 | 14 | x | x
CCc1nn(CC(=O)NCCN(C)C2CCCCC2)c(=O)c2cc3sc(C)cc3n12 | -1 | 8.6* | 0 | -1 | 0 | -9
CC(C)N(CCNC(=O)c1cnc(Oc2ccccc2)s1)C(C)C | 42 | -1 | 0 | 5 | x | x
CCOC(=O)C1CN(S(=O)(=O)c2ccc(OC)cc2)c2ccccc2O1 (centres undefined) | -9 | 6.5* | 0 | 2 | -1 | -10
Cc1cc(C(=O)Nc2ccc(F)cc2F)ccc1[N+](=O)[O-] | 16 | 5.2* | 0 | -40 | 0 | -5
O=C(Nc1cccs1)Nc1ccccc1NC(=O)c1ccccc1F | 11 | 0 | 0 | -39 | x | x
O=C1/C(=C\c2cccs2)CC2CC1C/C(=C/c1cccs1)C2=O | 24 | -2 | 0 | 2 | x | x
CCOC(=O)C1=C(C)N=c2s/c(=C\c3ccc(OCc4ccccc4Cl)cc3)c(=O)n2C1c1ccc(Cl)cc1 (centres undefined) | -3 | 0 | 0 | -1 | x | x
COCCNC(=O)/C(C#N)=C/c1c(Oc2cccc(C)c2)nc2c(C)cccn2c1=O | 0 | 6.1* | 0 | 4 | 1 | 1
NC(=O)c1c(NC(=O)c2cccc3ccccc23)sc2c1CCC2 | 17 | -1 | 0 | 4 | x | x
CCOc1cc(/C=C2\NC(=S)NC2=O)ccc1OCc1ccc(Cl)cc1 | 5 | 1 | 0 | 11 | x | x
CC(C)(CO)NCc1ccc(Br)cc1 | -21 | 5.3* | 0 | 7 | -1 | -7
COc1cccc(C(=O)N=c2sc3cc(F)ccc3n2C)c1OC | -19 | 6.6* | 0 | 67* | 0 | 10
CCN(CC)CCNC(=O)CN1CC(=O)N2CCCC2C1=O (centres undefined) | 4 | 5.9* | 0 | -3 | 0 | 5
COCCCNC(=O)c1cc2c(=O)n3cccc(C)c3nc2n(CCOC)c1=N | 27 | 6.6* | 0 | 5 | 0 | -1
CCOc1cccc(C2CC(c3ccc(CC)cc3)=NC(c3cccc(OC)c3)N2)c1O (centres undefined) | 10 | 0 | 0 | 5 | x | x
CC(=O)N1CCN(C(=O)c2ccc3c(c2)OCO3)CC1 | -2 | 5.5* | 0 | 3 | 0 | -3
Cc1cc(C(=O)COC(=O)c2ccc(CO)cc2)c(C)n1-c1ccc(F)cc1 | -1 | 5.0* | 0 | 9 | 0 | 0
CCC1(c2ccc(F)cc2)NC(=O)N(Cc2ccccc2C#N)C1=O (centres undefined) | -4 | 5.7* | 0 | -3 | 1 | 12
CC(C)c1ccc(-c2nc(N3CCOCC3)nc3n[nH]c(N)c23)cc1 | 1 | -1 | 0 | -12 | x | x
CCOC(=O)c1sc2nc(SCC(=O)NCCc3ccccc3)n(Cc3ccccc3)c(=O)c2c1C | 14 | -1 | 0 | 5 | x | x
SMILES | MITF primary | GPR151 activ | FBW7 act | TEAD-YAP inh | GPR151 confirm | GPR119 ag
COc1ccc(-c2ccc(NCC3COCCO3)nn2)cc1 (centres undefined) | 16 | 1 | 1 | -22 | x | x
Cc1ccc(-c2nc3ccccc3o2)cc1NC(=O)CN1C(=O)c2ccccc2C1=O | 0 | 0 | 0 | -12 | x | x
CN1CCCC(n2nc(Cc3ccc(Cl)cc3)c3ccccc3c2=O)CC1 (centres undefined) | -20 | 5.4*! | 0 | 3 | 2 | 28
O=C(Nc1ccccc1O)c1ccc(N2C(=O)C3C4C=CC(C4)C3C2=O)cc1 (centres undefined) | -2 | 1 | 0 | -126 | x | x
COC(=O)c1[nH]ncc1Br | 8 | 6.1* | 0 | 3 | 0 | -14
Cc1cc2ncn(S(=O)(=O)c3ccc(S(=O)(=O)N4CCCCC4)cc3)c2cc1C | 16 | 7.7* | 1 | -6 | 0 | -11
Cc1cc(C)c2nc(NNC(=O)c3ccccc3)sc2c1 | 0 | 0 | 0 | 5 | x | x
O=C(CSc1nc2[nH]ncc2c(=O)n1-c1ccc(Br)cc1)c1ccc(Br)cc1 | -2 | 1 | 0 | 7 | x | x
CCNC(=S)NCc1ccc(OC)cc1 | 3 | -2 | 0 | -1 | x | x
CN(CCNS(=O)(=O)c1ccc2c(c1)CCN2C(=O)C1CCC1)Cc1ccccc1 | -5 | 0 | 0 | -7 | x | x
CC(C)c1ccc(-c2nn(-c3ccccc3)c(=O)c3ccccc23)cc1 | -6 | 5.2* | 0 | 2 | 1 | -5
COC(=O)C(NC(=O)[C@@H](c1ccccc1)N1Cc2ccccc2C1=O)C(C)C (some centres undefined) | -8 | 0 | 0 | -2 | x | x
CCOc1ccc(/C=C/C(=O)Nc2ccc(S(=O)(=O)Nc3nc(C)cc(C)n3)cc2)cc1 | 6 | 0 | 0 | 4 | x | x
CCN1CCN(S(=O)(=O)c2cc(C(=O)Nc3cccc(C)c3)ccc2F)CC1 | 9 | 6.1* | 0 | -4 | -1 | -7
N/C(=N\OC(=O)c1cccc(Br)c1)c1ccc(Cl)cc1 | 4 | 1 | 0 | -1 | x | x
COCCNc1c(-c2ccccc2)nc2ccc(C)cn12 | 5 | -1 | 0 | -24 | x | x
Cc1ccc(N2C(=O)CC(Nc3ccc(F)cc3)C2=O)c(Br)c1 (centres undefined) | -19 | 15* | 0 | 8 | 0 | 0
COc1ccc2cc(/C=N/Nc3ccccn3)c(Cl)nc2c1 | 3 | 12* | 1 | -3 | 0 | -5
O=C(COC(=O)c1cccnc1)Nc1ccc(Cl)cc1 | -8 | -1 | 0 | 11 | x | x
NC(=O)C1(N2CCCCC2)CCN(C(=S)Nc2ccc(F)c(Cl)c2)CC1 | 13 | 5.1* | 0 | -1 | 0 | 6
COc1ccc(C2CC(c3cccs3)=NN2C(=O)CSc2nnc(CNC(=O)c3cccs3)n2C)cc1 (centres undefined) | 13 | 0 | 0 | 13 | x | x
CC(C(=O)N1c2ccccc2CC1C)N1CCN(c2ccccn2)CC1 (centres undefined) | 14 | 5.3* | 0 | 13 | 0 | -8
C=CCn1c(=NC(=O)C2=COCCO2)sc2cccc(OC)c21 | 6 | -1 | 0 | -10 | x | x
COc1cc(NC(=O)c2ccc3nc(-c4cccc(C(C)=O)c4)sc3c2)cc(OC)c1OC | 7 | 13* | 0 | -27 | 1 | 2
N#Cc1cccc(NC(=O)Cc2ccccc2)c1 | 18 | 7.6* | 0 | 4 | 0 | -4
